# From ChEMBL document CHEMBL4513216, “Probing the Open Global Health Chemical Diversity Library for Multistage-Active Starting Points for Next-Generation Antimalarials” (ACS Infect Dis, 2020)
# Screen size: about 69,000 compounds; about 8,600 (12%) showed an effect of 50% or more. For the sample, strong results were picked, then their nearest neighbours and some compounds at random.
# Test system: Plasmodium berghei
# Experiment: Screen against P. berghei liver stage (PbLuc), transformed with Luciferase, at 10uM
# Assay type: functional, HepG2
# Conditions: tested at 10 uM
row,Compound,INHIBITION
1,COc1ccc(CN2CCN(C3CCc4ccccc4C3)CC2)cc1O (centres undefined),46.7%
2,COc1c(CNC(c2ccccc2)c2nccn2C)c(C)nn1C (centres undefined),39.4%
3,Cn1ccc2c(C(=O)N3CC[C@@]4(O)CCCC[C@H]4C3)cccc21,1.62%
4,c1ccc(OCc2nnc3n2CCN(CC2CCOCC2)C3)nc1,43.2%
5,CC(=O)N1N=C(c2ccco2)OC1C(=O)N(C)CCc1ccccc1 (centres undefined),24.3%
6,COc1ccc(C2(C(=O)N3C[C@@H](C(=O)O)[C@H](C(C)C)C3)CC2)cc1,-17.3%
7,CCO[C@H]1CCN(S(=O)(=O)c2cn(C)cn2)[C@H]1Cc1ccccc1,-55.5%
8,CNC(=O)[C@@H]1CN(C(=O)COC)C[C@H]1c1ccnc(N2CCCC2)n1,21.7%
9,CC(C)c1nc2n(n1)CC(NCc1ccncc1)CC2 (centres undefined),0.79%
10,O=C(c1ccsc1)N1CCc2c(COCC3CC3)cncc2C1,39.8%
11,CN1CCCC1c1nnc2n1CCN(S(=O)(=O)c1ccccc1Cl)CC2 (centres undefined),-12.252%
12,CC1CN(C)CCN1C(=O)c1cnn(-c2cccc(Cl)c2)c1 (centres undefined),74.4%
13,CN(C)CCN1CCO[C@@H]2CCN(C(=O)c3cccn3C)CC[C@H]21,-16.2%
14,Cc1cnn(CC2CCCN2C(=O)c2nccnc2N)c1 (centres undefined),43.2%
15,Cc1nc(CN2CCO[C@@H]3CN(Cc4nccs4)C[C@@H]3C2)cs1,3.69%
16,CC(C)N(C(=O)CN(C)C1CCc2ccccc21)C(C)C (centres undefined),-30.96%
17,Cc1nccn1C1CCCN(C(=O)C2=NN(C)C(=O)CC2)C1 (centres undefined),51.6%
18,CCN(CC)CC1CN(Cc2cccc(C#N)c2)Cc2nccn2C1 (centres undefined),-16.9%
19,CN(C)CCNc1ccc(-c2nc(COc3ccccc3)no2)cn1,56.5%
20,Cc1cc(NC(=O)CN2CCCC(Cn3nc(C)nc3C)C2)n(C)n1 (centres undefined),-22.15%

row,Compound,INHIBITION
1,O=C(NCCN1CCC(c2cccs2)CC1)c1ccc(F)cc1Cl,56.6%
2,Cn1cc(CN2C[C@@H]3CN(C(=O)c4cccn4C)CCO[C@@H]3C2)cn1,24.9%
3,Cc1nn(C)c2ncc(S(=O)(=O)N3CCCC(C(N)=O)C3)cc12 (centres undefined),36.5%
4,CC(C)N1CCCC(CNC(=O)c2ccnc(-n3ccnc3)c2)C1 (centres undefined),-33%
5,O=C1COC2(CCN(c3ncccn3)CC2)CN1Cc1ccccn1,-6.21%
6,c1ccc(Cc2noc(CN(Cc3cccs3)CC3CCCO3)n2)cc1 (centres undefined),15.3%
7,O=C(N1CCOCC1)[C@@]12CCO[C@@H]1CCN(C1CCC1)C2,16.8%
8,CCc1ncncc1C(=O)N1CCCN(Cc2ccccc2C)CC1,19.6%
9,COc1ccc(OC)c(-c2cc(C(=O)NCC3(CO)CC3)n(C)n2)c1,6.54%
10,CNC(=O)COc1c(F)cc(Br)cc1C(C)=O,9.04%
11,CC(C)COC1CCN(C(=O)c2cc3ccccc3c(=O)[nH]2)CC1,-1.55%
12,CN(C)C(=O)CN1CCC2(CCCN(c3ncc(F)cn3)C2)C1=O (centres undefined),11.3%
13,Cc1cnn(C2CN(CC(O)c3ccccc3)C2)c1 (centres undefined),29%
14,Cc1ncc(CN2CCC3(CCCN(CC4CCC4)C3)C2)cn1 (centres undefined),53.5%
15,Cn1cc(C(=O)Nc2ccc(CC(=O)NC3CC3)cc2)nn1,11.3%
16,CCOCCN1CCN(CC2(O)CCCCC2)CC1,10.6%
17,CN1C(=O)CC2(CCN(S(=O)(=O)C3CC3)CC2)c2ccccc21,55.6%
18,CN(C)C(=O)[C@H]1C[C@H]2CN(C(=O)NCC3CCCCC3)C[C@@H]1O2,-36%
19,O=C(NCc1ccc2c(c1)CCCO2)C1CNCCO1 (centres undefined),12.9%
20,CC(C)n1cnnc1CN(C)C(=O)CCn1cnc2ccccc2c1=O,-17.6%

row,Compound,INHIBITION
1,Oc1cccc(CNC2CCN(CCc3ccncc3)CC2)c1,4.48%
2,CCOC(=O)N1CCC(NC(=O)c2cccc(C3CCCNC3)c2)CC1 (centres undefined),9.72%
3,O=C(C1CCOC1)N1CCC(OCc2ccccc2)CC1 (centres undefined),33.9%
4,Cc1ccnc(NCCNC(=O)CCNC(=O)c2ccccc2F)c1,57%
5,Cc1cc(NC(C)c2csc(C)n2)n2nc(C)c(C)c2n1 (centres undefined),25.4%
6,O=C(CCNc1ncccn1)N1CCCC(n2cccn2)C1 (centres undefined),50.3%
7,O=c1c(=CS(=O)(=O)Nc2ccc(Cl)cc2)[nH]c(=O)n2cccc12,-51.6%
8,CC1CCN(CCNC(=O)c2ccn(-c3ccc(F)cc3)n2)CC1,-43.5%
9,CCC1=NN2C(=N)/C(=C/c3cccc(Cl)c3)C(=O)N=C2S1,37.7%
10,O=C(CCc1nc(-c2ccsc2)no1)NCC1CCN(C2CC2)C1 (centres undefined),69%
11,Cc1cccc(OCC(O)CNCc2c(C)nn(C)c2N(C)C)c1 (centres undefined),-45.2%
12,O=C(c1cnccn1)N1CCN2C[C@H](OCc3ccccn3)C[C@H]2C1,-0.182%
13,CC(C)NC(=O)[C@@H]1C[C@H](N)CN1C(=O)C1(c2ccc(Cl)cc2)CCC1,41.5%
14,O=C(CC1[C@H]2CN(Cc3ccc(F)cc3)C[C@@H]12)N1CCCC1 (some centres undefined),-7.28%
15,CN(CC1CCOC1)S(=O)(=O)c1cccc(C(=O)N2CCOCC2)c1 (centres undefined),1.19%
16,Cc1ncc(C(=O)NCCNc2ncnc3sccc23)s1,77.1%
17,CC(NCc1cc(O)c2cccc(F)c2n1)c1ccccc1O (centres undefined),25%
18,Cc1n[nH]c(C)c1CCC(=O)N1CCC(O)(CN2CCOCC2)C1 (centres undefined),53.65%
19,CN(CC(F)(F)F)C(=O)CNC(=O)N1CCCC(N(C)C)C1 (centres undefined),53.3%
